Test results: PubChem BioAssay AID1445 (SRMLSC, 2008)
Screen size: about 220,000 compounds; about 910 (0.41%) were called active.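 How the source made its calls: active means primary inhibition above the hit cutoff, then over 50% inhibition at one or more dose response concentrations (cut at about 23% in these data, passing the limit was not always enough); inconclusive means conflicting primary data, or primary hits not chosen for dose response; inactive means low primary inhibition, or under 50% at every dose.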 For the sample, actives were picked, then their nearest neighbours and some compounds at random. Potency and affinity values are given separately.

target: Aminopeptidase N (Plasmodium falciparum (isolate 3D7)) (UniProt O96935); assay: malaria alanyl aminopeptidase activity blockers – biochemical, fluorogenic H-Leu-NHMec substrate, 1536-well (AID 1445); conditions: recombinant M1AAP, H-Leu-NHMec fluorogenic kinetic assay; at 30 µM, active compounds read high unless noted;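 further: plate controls were DMSO full reaction for no effect and no enzyme background for full effect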
Sequence (O96935 whole entry, looked up): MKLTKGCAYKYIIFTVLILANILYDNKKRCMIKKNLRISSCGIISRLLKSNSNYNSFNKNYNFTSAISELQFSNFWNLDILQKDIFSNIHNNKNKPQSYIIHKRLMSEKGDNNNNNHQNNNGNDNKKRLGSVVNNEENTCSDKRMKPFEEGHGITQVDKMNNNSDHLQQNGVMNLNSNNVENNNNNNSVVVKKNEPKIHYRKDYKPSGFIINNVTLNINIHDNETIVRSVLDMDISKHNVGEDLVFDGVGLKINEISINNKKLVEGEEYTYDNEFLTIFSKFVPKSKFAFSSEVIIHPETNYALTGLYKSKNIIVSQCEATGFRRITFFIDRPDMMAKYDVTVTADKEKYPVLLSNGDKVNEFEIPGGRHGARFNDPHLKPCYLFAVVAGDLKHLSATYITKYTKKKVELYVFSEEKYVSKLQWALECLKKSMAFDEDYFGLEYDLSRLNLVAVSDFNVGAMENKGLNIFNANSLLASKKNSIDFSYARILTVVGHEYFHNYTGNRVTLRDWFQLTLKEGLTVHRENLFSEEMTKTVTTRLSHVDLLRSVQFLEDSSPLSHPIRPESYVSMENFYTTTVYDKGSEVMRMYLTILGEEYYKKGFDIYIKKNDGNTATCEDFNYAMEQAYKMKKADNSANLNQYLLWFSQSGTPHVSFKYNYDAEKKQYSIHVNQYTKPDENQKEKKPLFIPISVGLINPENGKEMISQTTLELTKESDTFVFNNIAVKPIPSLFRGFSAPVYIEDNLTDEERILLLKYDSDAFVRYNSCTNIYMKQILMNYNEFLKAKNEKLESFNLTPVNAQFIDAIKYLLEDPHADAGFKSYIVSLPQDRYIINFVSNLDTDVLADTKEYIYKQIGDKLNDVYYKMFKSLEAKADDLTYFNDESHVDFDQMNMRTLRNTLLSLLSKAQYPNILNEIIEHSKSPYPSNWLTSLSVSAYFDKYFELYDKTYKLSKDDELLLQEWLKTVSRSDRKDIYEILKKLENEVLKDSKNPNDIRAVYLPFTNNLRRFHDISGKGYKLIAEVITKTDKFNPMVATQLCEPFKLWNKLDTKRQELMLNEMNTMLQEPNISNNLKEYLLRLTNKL

Structure (SMILES)	inhibition
CC(O)CNCCCOc1ccc(Cl)cc1C(C)(C)C (centres undefined)	2.63% (inactive)
CCOc1ccc(/C=C2\SC(=S)N(Nc3ccccc3)C2=O)cc1OC	1.22% (inactive)
CCCCNC(=O)CSc1nc2ccsc2c(=O)n1CCCC(=O)NCCc1ccc(S(N)(=O)=O)cc1	4.74% (inactive)
O=C(NCc1cccs1)C1CCCN1S(=O)(=O)c1ccccc1F (centres undefined)	2.94% (inactive)
CCOc1cc(C=C2C(=O)c3ccccc3C2=O)ccc1OCC(=O)Nc1ccc(C)cc1	2.91% (inactive)
COC(=O)/C(=C\Nc1cccc(Cl)c1C)c1ncc(C(F)(F)F)cc1Cl	-7.97% (inactive)
CCOC(=O)CCCCC(=O)c1[nH]c(=O)[nH]c1CSc1nc(-c2ccccc2)c(C#N)c(=O)[nH]1	23.6% (active)
O=C(NCc1cccs1)C1CCCN(S(=O)(=O)c2cccs2)C1 (centres undefined)	14.9% (inactive)
O=[N+]([O-])c1cccc(NC2=NCCC2)c1	3.59% (inactive)
CCOC(=O)CNS(=O)(=O)c1ccc2c3c(cccc13)C(=O)N2CC	7.58% (inactive)
O=[n+]1c2c(n([O-])c3cc(Br)ccc31)CCC2	16.4% (inactive)
C=CCn1c(C(CC)CC(C)(C)O)n[nH]c1=S (centres undefined)	-5.97% (inactive)
COc1cc(C(=S)N2CCOCC2)ccc1OC(=O)c1cc([N+](=O)[O-])cc([N+](=O)[O-])c1	4.71% (inactive)
Cc1oc(C(=O)O)cc1COc1ccc2c3c(c(=O)oc2c1)CCC3	5.26% (inactive)
O=C(N/N=C/c1ccco1)c1ccn[nH]1	7.66% (inactive)
CCCNC(=O)NCCc1c(C)[nH]c2ccccc12	23.5% (active)
Cc1ccc([N+](=O)[O-])cc1/C=N/Nc1nnnn1-c1ccccc1	-4.44% (inactive)
Cc1ccc2nc(N3C(=O)C(O)=C(C(=O)c4ccco4)C3c3cccs3)sc2c1 (centres undefined)	27.4% (active)
Cc1ccc(SCCC(=O)Nc2ccccc2C(=O)N2CCOCC2)cc1	-3.27% (inactive)
CCOC(=O)c1cc2sccc2n1CC(=O)OC	5.03% (inactive)
COc1ccc(/C=C/c2cc(C(F)(F)F)[nH]c(=O)n2)cc1OC	10.6% (inactive)
Clc1ccc(CN2C3=NCCN3c3ccccc32)cc1	7.94% (inactive)
CCCn1c(SCC(=O)Nc2cccc(S(=O)(=O)N(C)C)c2)nc2ccccc2c1=O	6.03% (inactive)
COCCCNc1ccc([N+](=O)[O-])cc1C(=O)Nc1cccc(C)n1	2.01% (inactive)

Structure (SMILES)	inhibition
CS(=O)(=O)C1=NSC2=NC(=O)/C(=C\c3cccn3-c3ccccc3Cl)C(=N)N21	12.3% (inactive)
COc1ccc(N2CCN(C(=O)CN3C(=O)C4CC=CCC4C3=O)CC2)cc1 (centres undefined)	-0.46% (inactive)
Cc1ccc(N2C(=S)NC3c4ccccc4OC2(C)C3C(=O)N(C)C)cc1 (centres undefined)	2.84% (inactive)
COc1ccc2[nH]c(=O)c(NC(N)=S)nc2c1	16.1% (inactive)
Cc1ccc2c(c1)-c1c(cnn1CC(=O)N(Cc1ccco1)C1CCCCC1)CO2	4.81% (inactive)
Cc1nc(S/C(=C/c2ccc(-c3ccc(Cl)cc3)o2)C(=O)O)n[nH]1	-6.28% (inactive)
O=C1N/C(=N/O)S/C1=C/c1cccc([N+](=O)[O-])c1	13.8% (inactive)
NC(N)=Nc1nc(-c2ccccc2)c2ccccc2n1	5.22% (inactive)
O=S(=O)(Nc1nc2ccccc2nc1Cl)c1ccccc1	7.23% (inactive)
Cc1ccc(Cn2cccc(-c3nc4ccccc4s3)c2=O)cc1	10.1% (inactive)
Cc1ccc(-c2cc(NC(=O)CSc3n[nH]c(N)n3)n(-c3ccccc3)n2)cc1	3.01% (inactive)
COc1cccc(OC)c1OCCNCCO	9.5% (inactive)
CC1CCCCC1NC(=O)C(=O)NCC1CCCO1 (centres undefined)	0.74% (inactive)
CCCOc1ccc(C2c3c(oc4ccccc4c3=O)C(=O)N2CCCN2CCOCC2)cc1 (centres undefined)	4.5% (inactive)
Cc1cccc(OCCOCCSc2ncccn2)c1	11.6% (inactive)
O=C(c1ccc(-c2ccccc2)cc1)C1CCCN(C(=O)Cn2cncn2)C1 (centres undefined)	8.56% (inactive)
Cc1cc(C)n(-c2ccc(C(=O)OCC(=O)Nc3ccc(S(=O)(=O)N4CCOCC4)cc3)cc2)n1	-7.49% (inactive)
COc1ccc(S(=O)(=O)N2CCOCC2)cc1NC(=O)CO/N=C/c1ccccc1OC(F)F	8.16% (inactive)
COc1ccc([N+](=O)[O-])cc1NS(=O)(=O)c1ccccc1	6.84% (inactive)
CCOc1cc(/C=C2\SC(=O)N(CC(=O)Nc3ccccc3F)C2=O)cc([N+](=O)[O-])c1O	13.2% (inactive)
C/C(=N\NC(=O)CCn1nnc2ccccc21)c1cccs1	0% (inactive)
CCCC1=[N+](CC(=O)c2ccccc2)CCn2c(C)ccc21	8.08% (inactive)
O=C(COc1ccccc1)Nc1ccc([N+](=O)[O-])cc1	3.2% (inactive)
Cc1nc(SCc2ccccc2C)n[nH]1	-7.66% (inactive)

Structure (SMILES)	inhibition
Cn1c(CSc2nc3ccccc3n2C)nc2ccccc21	-4.15% (inactive)
O=C1CC(c2cccs2)c2ccc3ccccc3c2N1 (centres undefined)	0.72% (inactive)
COC(=O)c1cc2sccc2n1CC(=O)N(C)c1ccccc1	4.58% (inactive)
COc1ccc([N+](=O)[O-])cc1NS(=O)(=O)c1cccc(C(=O)O)c1	7.17% (inactive)
Cc1nc(NS(=O)(=O)c2ccccc2)sc1C(=O)NN	6.77% (inactive)
CCCn1c2c(c(O)c(C(=O)Nc3ncccc3C)c1=O)CCCC2	5.08% (inactive)
CCOC(=O)COc1ccc2ccccc2c1/C=C/[N+](=O)[O-]	4.98% (inactive)
O=C(CNC(=S)N(CCCN1CCOCC1)Cc1cccs1)NC1CCCC1	5.27% (inactive)
OC1=C(O)c2nc3ccccc3nc21	-5.83% (inactive)
O=S(=O)(Nc1ncnc2sc3c(c12)CCC3)c1cc(F)ccc1F	11.3% (inactive)
CNNC(=O)C(=O)NNS(=O)(=O)c1ccccc1	4.63% (inactive)
O=C(N/N=C/c1ccc(-c2cccc([N+](=O)[O-])c2)o1)c1ccc([N+](=O)[O-])cc1	2.39% (inactive)
CCN(CC(N)=O)S(=O)(=O)c1ccc(F)cc1	2.95% (inactive)
CCOc1cc(OCC)nc(S(C)(=O)=O)n1	2.35% (inactive)
CS(=O)(=O)N(CC(=O)Nc1ccccc1Cl)c1ccc(Cl)cc1	4.49% (inactive)
O=C1NC(=O)/C(=C/c2ccccc2OCc2ccccc2)S1	19.3% (inactive)
CCOc1[nH]n(-c2ccccc2)c(=O)c1C=Nc1ccccc1	7.67% (inactive)
CCOC(=O)CCCCC(=O)c1[nH]c(=O)[nH]c1CSc1nc(C)cc(=O)[nH]1	7.83% (inactive)
CC1=NN(c2nc(-c3ccc(C)cc3)cs2)C(=O)C1N=Nc1ccc2ccccc2c1 (centres undefined)	-4.56% (inactive)
O=c1c2ccccc2nc(COc2ccccc2)n1/N=C/c1ccc(O)cc1O	19.8% (inactive)
CCCc1cc(=O)oc2cc(OCC(=O)N(C)C)c(Cl)cc12	-0.86% (inactive)
CCn1c(NC(=O)c2cccs2)c(-c2cccs2)c(=O)c2ccccc21	27% (active)
CCOc1ccc(Br)cc1S(=O)(=O)Nc1ccc(NC(=O)c2ccccc2C)cc1	7.33% (inactive)
CC(C)CCOCC(=O)Oc1ccccc1C(=O)O	-2.22% (inactive)

Structure (SMILES)	inhibition
COc1ccc(N(CC(=O)Nc2ccccc2C(=O)NCc2ccco2)S(C)(=O)=O)cc1	3.79% (inactive)
S=C(NC1CC1)N1CCN(c2ccc(Cl)cc2)CC1	-2.34% (inactive)
COc1nc(N=C(N)N)nc2ccc(C)cc12	20.7% (inactive)
COCCCNCCOCCOc1c(OC)cccc1OC	-5.39% (inactive)
c1ccc(-c2nc(NCc3ccco3)c3oc4ccccc4c3n2)cc1	11.9% (inactive)
Cc1cc(C)nc(SCC(=O)N/N=C/c2cccn2-c2ccc(O)cc2)n1	8.99% (inactive)
O=C1c2ccccc2C(=O)N1n1c(=O)[nH]c2ccccc2c1=O	2.13% (inactive)
CSc1nnc2c3cc(C)ccc3n(Cc3ccccc3)c2n1	1.58% (inactive)
COc1ccc(CCNC(=O)[C@@H](NC(N)=O)C(C)C)cc1	1.11% (inactive)
O=C(O)c1cc(-c2ccco2)nc2ccccc12	5.44% (inactive)
Cc1nnc(SCC(=O)Nc2cccc(C(F)(F)F)c2)[nH]c1=O	3.06% (inactive)
O=[N+]([O-])c1ccc(-c2ccc(/C=N/O)o2)cc1	2.25% (inactive)
COc1cc(C(=S)N2CCOCC2)cc(OC)c1OC(=O)Cc1ccc(F)cc1	7.01% (inactive)
COc1ccc(C(=O)Nc2cc(=O)n(C)c(=O)n2C)cc1	4.18% (inactive)
CCn1c(CCNC(=O)c2cccs2)nnc1SCC(=O)Nc1ccc(Cl)cc1	2.16% (inactive)
COc1ccccc1-c1c(C)oc2c(CN3CCN(C)CC3)c(O)ccc2c1=O	8.67% (inactive)
CCOc1ccc(S(=O)(=O)Nc2ccc(C(=O)NN)cc2)cc1	4.26% (inactive)
CCOC(=O)NC(=O)/C(C=Nc1ccc(Cl)cc1)=C(\C)O	10.5% (inactive)
CCCCn1c(C)csc1=Nc1cccnc1	4.71% (inactive)
C=CCn1c(COc2ccccc2)nnc1SC(C)C(=O)N/N=C/c1cc(Cl)ccc1O (centres undefined)	46.5% (active)
Cc1cc(Cl)n2c(nc3ccccc32)c1C#N	-0.99% (inactive)
COc1ccc(S(=O)(=O)N2CCC(C(=O)NCCc3ccccc3)CC2)cc1OC	-1.88% (inactive)
